Here are results for seven compounds from PubChem BioAssay (Tox21).

Where “and” joins values, the source holds several entries; their conditions need not be identical. Equal values may be shown once. Results filed as inconclusive are left out. Some compounds were tested as several samples or in several runs, with calls that do not always agree. Calls of active or inactive are those of the source. Unless noted, calls follow the shape of the dose curve; as a rule, active = well fitted curve in the direction sought with a large enough effect in the repeat runs; inconclusive = weak or mixed curves; inactive = no such curve, though single readings can be large; an effect the other way counts as inactive or inconclusive.

The nature of experiment [1]: qHTS assay to test for compound auto fluorescence at 535 nm (green) in HEK293 cells (AID 720680).
A short description of experiment [2]: qHTS assay to test for compound auto fluorescence at 460 nm (blue) in HEK293 cell free culture (AID 720681). The essentials: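 Blue fluorescence (Ex 405/Em 460 nm, triamterene-equivalent) was read immediately after pin transfer of compound or DMSO into medium (DMEM, 10% FBS) without cells.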
A short description of experiment [3]: qHTS assay to test for compound auto fluorescence at 535 nm (green) in HEK293 cell free culture (AID 720682). Summed up: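 Green-channel intensity (Ex/Em 485/535 nm) was recorded from compound-treated wells containing only DMEM with 10% FBS. Fluorescein provided the equivalency standard.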
A short description of experiment [4]: qHTS assay to test for compound auto fluorescence at 590 nm (red) in HEK293 cell free culture (AID 720683). Summed up:
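Red-channel autofluorescence of compounds in culture medium (DMEM, 10% FBS), no cells, measured at 540/590 nm. Rose Bengal sodium is the reference fluorophore for equivalence.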

Experiment [5] is described as follows: qHTS assay to test for compound auto fluorescence at 590 nm (red) in HepG2 cell free culture (AID 720684). Summed up:
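No cells present: MEM + 10% FBS only. Compound pinned in, red label read (540/590 nm). Activity = fluorescence equivalent to Rose Bengal sodium.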

A short description of experiment [6]: qHTS assay to test for compound auto fluorescence at 460 nm (blue) in HepG2 cell free culture (AID 720685). The essentials:
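Cell-free plates of MEM plus 10% FBS received 23 nL compound or DMSO vehicle; blue-channel (405/460 nm) intensity scored against triamterene as reference fluorophore.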

The nature of experiment [7]: qHTS assay to test for compound auto fluorescence at 535 nm (green) in HepG2 cell free culture (AID 720686).
The nature of experiment [8]: qHTS assay to test for compound auto fluorescence at 460 nm (blue) in HepG2 cells (AID 720687). The essentials: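 Blue-channel autofluorescence (Ex/Em 405/460 nm, triamterene-equivalent) was measured after 1 hr compound exposure at 37 C, 5% CO2. Cells were HepG2, plated overnight at 37 C in MEM plus 10% FBS.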
Experiment [9] has as its target Glucocorticoid receptor (Homo sapiens) (UniProt P04150). Description: qHTS assay to identify small molecule agonists of the glucocorticoid receptor (GR) signaling pathway (AID 720691; active = well fitted activation curve with a large enough effect in the signal ratio in the repeat runs, not every such curve was filed as active; the % refers to the signal ratio). The following applies: GR-bla HeLa, beta-lactamase reporter ratio, 18 h; activation: at 62.4 µM (top of the series). Summed up:
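Compounds in DMSO, alongside positive controls, were added to GR-bla HeLa reporter cells and incubated 18 h at 37 C; GRE-driven beta-lactamase was detected by fluorescence after 2 h with FRET substrate at room temperature.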

Experiment [10] is described as follows: qHTS assay to identify small molecule antagonists of the glucocorticoid receptor (GR) signaling pathway - cell viability counter screen (AID 720693). Also: nearly all actives have a fitted effect of over 55% in size. Also: potency is read from the fitted curve at half-maximal effect.
Experiment [11] in a line: qHTS assay for identifying genotoxic compounds that show differential cytotoxicity against isogenic chicken DT40 cell lines with known DNA damage response pathways - wild type cell line (AID 743012). Also: nearly all actives have a fitted effect of over 60% in size. Also: potency is read from the fitted curve at half-maximal effect. The essentials: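 Viability of DNA repair-proficient chicken DT40 cells was assessed by CellTiter-Glo luminescence following 40 h compound exposure at 37 C/5% CO2.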
Experiment [12] can be described thus: qHTS assay for identifying genotoxic compounds that show differential cytotoxicity against isogenic chicken DT40 cell lines with known DNA damage response pathways - Rev3 mutant cell line (AID 743014). Also: nearly all actives have a fitted effect of over 55% in size. Also: potency is read from the fitted curve at half-maximal effect.
Experiment [13] is described as follows: qHTS assay for identifying genotoxic compounds that show differential cytotoxicity against isogenic chicken DT40 cell lines with known DNA damage response pathways - Rad54/Ku70 mutant cell line (AID 743015). Also: nearly all actives have a fitted effect of over 60% in size. Also: potency is read from the fitted curve at half-maximal effect.
Experiment [14] is described as follows: qHTS assay to identify small molecule antagonists of the androgen receptor (AR) signaling pathway - cell viability counter screen (AID 743033; also: nearly all actives have a fitted effect of over 45% in size; also: potency is read from the fitted curve at half-maximal effect).
Experiment [15] is described as follows: qHTS assay to identify small molecule antagonists of the androgen receptor (AR) signaling pathway using the MDA cell line - cell viability counter screen (AID 743041; also: nearly all actives have a fitted effect of over 45% in size). The essentials: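 Using the breast carcinoma line MDA-kb2 AR-luc, test chemicals were co-incubated with R1881 for 16 h; CellTiter-Fluor reagent, added at 15.5 h, provided a fluorescence measure of live cells.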

Experiment [16] deals with Glucocorticoid receptor (Homo sapiens) (UniProt P04150). Description: qHTS assay to identify small molecule antagonists of the glucocorticoid receptor (GR) signaling pathway (AID 720692; active = well fitted inhibition curve with a large enough effect in the signal ratio in the repeat runs, not every such curve was filed as active; the % refers to the signal ratio). Summed up: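 In a 1536-well cell format, compounds were added 4 h after seeding GR-bla HeLa cells, together with dexamethasone at 5 nM final; reporter activity was measured by FRET-substrate fluorescence following 18 h at 37 C.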

Experiment [17] addresses Androgen receptor (Homo sapiens) (UniProt P10275). Description: qHTS assay to identify small molecule agonists of the androgen receptor (AR) signaling pathway (AID 743036; active = well fitted activation curve with a large enough effect in the signal ratio in the repeat runs, with a control signal flat, not every such curve was filed as active; the % refers to the signal ratio). The essentials:
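Cell-based FRET reporter assay: HEK293 line with a UAS-beta-lactamase construct, compounds added in DMSO, 16 h exposure at 37C, then 2 h substrate step at room temperature and fluorescence intensity read.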

The target is the same in experiment [18]. Description: qHTS assay to identify small molecule agonists of the androgen receptor (AR) signaling pathway using the MDA cell line (AID 743040; also: nearly all actives have a fitted effect of over 20% in size). Summed up:
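Stable MMTV-luciferase reporter in MDA-kb2 cells; note the promoter carries GR as well as AR response elements. 16 h compound treatment, 37C, 0% CO2; ONE-Glo luminescence endpoint.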

The target is the same in experiment [19]. Description: qHTS assay to identify small molecule antagonists of the androgen receptor (AR) signaling pathway using the MDA cell line (AID 743042; also: nearly all actives have a fitted effect of over 55% in size). The essentials:
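Antagonist mode: compounds plus R1881 agonist added to MDA-kb2 AR-luc cells, incubated 16 h at 37C. Luciferase reporter luminescence quantified, with multiplexed CellTiter-Fluor readout for cell viability.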
% is scaled to controls: 0 for no effect and ±100 for the full control effect.

Androgen receptor (Homo sapiens), sequence (P10275 whole entry, looked up): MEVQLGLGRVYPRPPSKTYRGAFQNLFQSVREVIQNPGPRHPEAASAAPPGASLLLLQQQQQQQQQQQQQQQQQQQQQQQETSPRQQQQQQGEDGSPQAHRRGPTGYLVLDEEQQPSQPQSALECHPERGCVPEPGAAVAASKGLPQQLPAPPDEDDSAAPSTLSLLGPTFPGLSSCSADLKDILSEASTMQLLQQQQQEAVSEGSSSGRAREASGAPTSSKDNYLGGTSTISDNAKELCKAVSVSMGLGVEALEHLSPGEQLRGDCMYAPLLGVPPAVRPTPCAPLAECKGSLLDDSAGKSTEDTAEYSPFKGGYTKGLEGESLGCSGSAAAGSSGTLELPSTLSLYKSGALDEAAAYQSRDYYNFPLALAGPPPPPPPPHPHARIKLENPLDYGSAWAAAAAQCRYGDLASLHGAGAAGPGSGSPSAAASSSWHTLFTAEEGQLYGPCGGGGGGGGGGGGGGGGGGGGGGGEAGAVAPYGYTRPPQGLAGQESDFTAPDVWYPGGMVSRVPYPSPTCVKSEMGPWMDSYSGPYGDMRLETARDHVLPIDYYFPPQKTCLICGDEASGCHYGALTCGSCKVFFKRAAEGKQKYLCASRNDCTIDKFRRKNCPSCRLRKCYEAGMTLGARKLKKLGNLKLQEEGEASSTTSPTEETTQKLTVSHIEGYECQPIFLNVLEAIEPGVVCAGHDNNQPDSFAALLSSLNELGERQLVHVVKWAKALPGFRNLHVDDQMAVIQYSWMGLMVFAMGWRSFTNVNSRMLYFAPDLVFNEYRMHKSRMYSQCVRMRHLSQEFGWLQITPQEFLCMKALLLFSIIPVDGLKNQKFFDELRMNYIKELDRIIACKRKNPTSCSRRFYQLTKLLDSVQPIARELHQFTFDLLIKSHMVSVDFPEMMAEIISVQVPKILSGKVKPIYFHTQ
Glucocorticoid receptor (Homo sapiens), sequence (P04150 whole entry, looked up): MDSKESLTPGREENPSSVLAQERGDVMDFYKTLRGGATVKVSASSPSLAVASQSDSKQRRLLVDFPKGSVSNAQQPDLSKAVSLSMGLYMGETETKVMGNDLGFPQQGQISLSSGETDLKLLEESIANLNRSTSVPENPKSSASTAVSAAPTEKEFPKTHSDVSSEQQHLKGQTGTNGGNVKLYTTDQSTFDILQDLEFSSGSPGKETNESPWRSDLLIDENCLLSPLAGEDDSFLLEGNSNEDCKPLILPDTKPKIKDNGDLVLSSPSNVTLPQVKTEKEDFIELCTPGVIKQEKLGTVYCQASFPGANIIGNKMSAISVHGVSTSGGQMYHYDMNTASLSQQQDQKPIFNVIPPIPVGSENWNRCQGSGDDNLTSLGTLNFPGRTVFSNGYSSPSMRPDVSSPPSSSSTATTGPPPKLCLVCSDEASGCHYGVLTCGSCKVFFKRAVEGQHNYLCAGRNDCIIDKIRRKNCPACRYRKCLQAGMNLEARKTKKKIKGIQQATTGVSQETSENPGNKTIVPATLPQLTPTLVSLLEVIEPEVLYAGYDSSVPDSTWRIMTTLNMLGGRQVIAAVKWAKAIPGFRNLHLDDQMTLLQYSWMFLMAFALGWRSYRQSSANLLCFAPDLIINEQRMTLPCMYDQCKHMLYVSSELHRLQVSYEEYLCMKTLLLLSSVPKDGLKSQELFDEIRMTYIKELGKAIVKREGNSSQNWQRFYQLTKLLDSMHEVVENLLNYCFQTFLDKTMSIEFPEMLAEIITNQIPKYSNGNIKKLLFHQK

With `C[C@]12C/C(=C/O)C(=O)C[C@@H]1CC[C@@H]1[C@@H]2CC[C@@]2(C)[C@H]1CC[C@]2(C)O`, the compound was classed as inactive in experiment [1], in experiment [3], in experiment [4] and in experiment [5]. Further, the Potency entry in experiment [2], in experiment [6], in [7], in experiment [8], in experiment [9] and in [15] was “inactive” in each case. Moreover, the Potency in experiment [10] is 49.4 µM (active); in experiment [11], 29.8 µM (active); in experiment [12], 49 µM (active); in experiment [13], 13.3 µM (active) and 15.5 µM (active); in [14], “inactive and 44.1 µM (active)”.

Consider `O=[N+]([O-])C(Br)Br`, for which the compound was classed as inactive in experiment [1], in [3], in experiment [4], in experiment [5], in experiment [17] and in experiment [18]. For the same compound, the Potency entry in experiment [2], in experiment [6], in experiment [7], in [8], in experiment [9] and in experiment [16] was “inactive” throughout. Moreover, the Potency result in experiment [10], in experiment [14], in [15] and in experiment [19] was “inactive” in each case.

For `COC(=O)/C=C(\C)OP(=O)(OC)OC`, the outcome in experiment [1], in [3], in experiment [4] and in experiment [5] was inactive. For the same compound, the Potency result in [2], in experiment [6], in experiment [7], in experiment [8], in experiment [9] and in experiment [10] was “inactive” in each case. Further, the Potency result in experiment [11], in experiment [13], in experiment [14] and in experiment [15] was “inactive” each time. The Potency in experiment [12] was 24.3 µM (active).

Regarding `COCCC#N`, the compound was called inactive in [1], in experiment [3], in experiment [4] and in experiment [5]. The Potency result in [2], in experiment [6], in experiment [7], in [8], in experiment [9] and in experiment [16] was “inactive” in each case. The Potency result in experiment [10], in experiment [11], in experiment [12], in experiment [13], in [14] and in [15] was “inactive” in each case.

Regarding `CCOC(=O)CCN(SN(C)C(=O)Oc1cccc2c1OC(C)(C)C2)C(C)C`, the result in [1], in experiment [3], in [4] and in [5] was inactive. Besides, the Potency entry in experiment [2], in experiment [6], in [7], in [8], in experiment [9] and in experiment [16] was “inactive” throughout. Also, the Potency entry in [10], in experiment [14] and in [15] was “inactive” in each case. The figures for the Potency in experiment [11], in experiment [12] and in [13] were 17.2 µM (active), 24.3 µM (active) and 21.7 µM (active), respectively.

For `Clc1c(Cl)c(Cl)c(Cl)c(Cl)c1Cl`, in [1], the fluorescence, % of fluorescein is 0.081% [at 3.72 µM] (inactive). For the same compound, the fluorescence, % of fluorescent control is -0.026% [at 3.72 µM] (inactive) in experiment [2], 0.029% [at 3.72 µM] (inactive) in experiment [4], 0.0528% [at 3.72 µM] (inactive) in experiment [6] and -0.0163% [at 3.72 µM] (inactive) in experiment [8]. The activity change in experiment [3] was 0.0009% [at 3.72 µM] (inactive). The fluorescence, % of Rose Bengal in [5] was -0.0219% [at 3.72 µM] (inactive). In experiment [7], the fluorescence, % of fluorescein control was -0.0548% [at 3.72 µM] (inactive). Besides, the activation in experiment [9] is -0.383% [at 6.9 µM] (inactive). The activity change, negative = inhibition in experiment [16] was -10.3% [at 7.04 µM] (inactive). The viability change, negative = cytotoxic in [10] is -7.19% [at 7.04 µM] (inactive); in [15], -2.06% [at 8.47 µM] (inactive). In addition, the activity change, negative = cytotoxicity in experiment [11] was 20.8% [at 8.52 µM] (inactive); in experiment [13], -2.7% [at 8.55 µM] (inactive); in [14], 3.9% [at 7.04 µM] (inactive). Moreover, in experiment [12], the activity, negative = cytotoxicity was 6.09% [at 8.53 µM] (inactive).

In the case of `CCN(CC)CCc1c[nH]c2ccccc12`, the outcome in experiment [1], in [3], in experiment [4] and in experiment [5] was inactive. In addition, the Potency result in [2], in experiment [6], in [7], in experiment [8], in experiment [9] and in [16] was “inactive” throughout. In addition, the Potency result in [10], in experiment [12], in experiment [13], in experiment [14] and in [15] was “inactive” each time.
